Measurements published in PubChem BioAssay AID1159580 (chemical genetic matrix, 2015).
The whole screen tested about 5,500 compounds, of which about 2,000 (36%) were called active. Inconclusive results (about 18%) are left out. Rule as the data show it: active = normalized growth mostly below about 0.91 (no sharp cut-off); inconclusive = no clear call, values can overlap the other calls; inactive = mostly above about 0.92. The list shows a part of the results.

Experiment: chemical genetic growth profiling, strain panel (AID 1159580);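 also: tested at 20 µM; growth read once vehicle control cultures reached saturation at 30 °C; 1 = growth at the plate median or of vehicle wells; lower values mean less growth of the strain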
Settings: S. cerevisiae deletion strains, growth OD
[1] = locus YDL101C, strain DUN1, hits give low values
[2] = locus YHR030C, strain SLT2, hits give low values
[3] = locus YAL013W, strain DEP1, hits give low values
[4] = locus YBR229C, strain ROT2, hits give low values
[5] = locus YCL061C, strain MRC1, hits give low values
[6] = locus YDR150W, strain NUM1, hits give low values
[7] = locus YEL061C, strain CIN8, hits give low values
[8] = locus YGR078C, strain PAC10, hits give low values
[9] = locus YHR087W, strain rtc3, hits give low values
[10] = locus YJR043C, strain POL32, hits give low values
[11] = locus YJR075W, strain HOC1, hits give low values
[12] = locus YLR039C, strain RIC1, hits give low values
[13] = locus YLR058C, strain SHM2 (second series), hits give low values
[14] = locus YLR085C, strain ARP6, hits give low values
[15] = locus YLR262C, strain YPT6, hits give low values
[16] = locus YML094W, strain GIM5, hits give low values
[17] = locus YMR219W, strain ESC1, hits give low values
[18] = locus YMR263W, strain SAP30, hits give low values
[19] = locus YNL153C, strain GIM3, hits give low values
[20] = locus YNL298W, strain CLA4 (second series), hits give low values
[21] = locus YNL322C, strain KRE1, hits give low values
[22] = locus YNR030W, strain Alg12, hits give low values
[23] = locus YOL006C, strain TOP1, hits give low values
[24] = locus YPL055C, strain LGE1, hits give low values
[25] = locus YPL241C, strain CIN2, hits give low values
[26] = locus YPR135W, strain CTF4, hits give low values

Measured: normalized growth

O=[N+]([O-])c1cc(Br)cnc1Sc1nnc(SCC2CC2)s1
inactive: locus YAR019C, strain CDC15, hits give low values 0.928 | locus YBL105C, strain PKC1, hits give low values 0.96 | locus YBR135W, strain CKS1, hits give low values 0.932 | locus YBR136W, strain MEC1, hits give low values 0.959 | locus YBR160W, strain CDC28, hits give low values 0.953 | locus YDL017W, strain CDC7, hits give low values 0.961 | locus YDL028C, strain MPS1, hits give low values 0.935 | [1] 0.965 | locus YDL108W, strain KIN28, hits give low values 0.952 | locus YDL132W, strain cdc53, hits give low values 0.936 | locus YDR052C, strain DBF4, hits give low values 0.964 | locus YDR054C, strain cdc34, hits give low values 0.947 | locus YDR226W, strain ADK1, hits give low values 0.927 | locus YDR477W, strain SNF1, hits give low values 0.767 | locus YER133W, strain GLC7, hits give low values 0.762 | locus YFL009W, strain cdc4, hits give low values 0.93 | locus YFL029C, strain CAK1, hits give low values 0.943 | locus YFR003C, strain YPI1, hits give low values 0.962 | locus YFR028C, strain CDC14, hits give low values 0.943 | locus YGR040W, strain KSS1, hits give low values 0.771 | locus YGR052W, strain FMP48, hits give low values 0.7 | locus YHR082C, strain KSP1, hits give low values 0.707 | locus YHR205W, strain SCH9, hits give low values 0.609 | locus YIL147C, strain SLN1, hits give low values 0.952 | locus YJL128C, strain PBS2, hits give low values 0.948 | locus YJR016C, strain ILV3, hits give low values 0.944 | locus YJR066W, strain TOR1, hits give low values 0.621 | locus YKL193C, strain SDS22, hits give low values 0.935 | locus YKL203C, strain TOR2, hits give low values 0.872 | locus YLR403W, strain SFP1, hits give low values 0.754 | locus YMR001C, strain CDC5, hits give low values 0.928 | locus YMR277W, strain FCP1, hits give low values 0.924 | locus YNL006W, strain LST8, hits give low values 0.961 | locus YNL161W, strain CBK1, hits give low values 0.939 | locus YNL207W, strain RIO2, hits give low values 0.929 | locus YNL222W, strain SSU72, hits give low values 0.944 | locus YOL078W, strain AVO1, hits give low values 0.927 | locus YOR119C, strain RIO1, hits give low values 0.818 | locus YOR329C, strain SCD5, hits give low values 0.962 | locus YPL204W, strain HRR25, hits give low values 0.751 | locus YPL209C, strain IPL1, hits give low values 0.958 | locus YPR025C, strain CCL1, hits give low values 0.95 | locus YPR106W, strain ISR1, hits give low values 0.978 | locus YPR111W, strain DBF20, hits give low values 0.96 | strain NNK1, hits give low values 0.969 | strain TSCII, hits give low values 0.929
active: locus YDL214C, strain PRR2, hits give low values 0.458 | locus YER123W, strain YCK3, hits give low values 0.529 | locus YFR019W, strain FAB1, hits give low values 0.721 | locus YGR092W, strain DBF2, hits give low values 0.484 | [2] 0.197 | locus YHR079C, strain IRE1, hits give low values 0.418 | locus YJL095W, strain BCK1, hits give low values 0.35 | locus YJL157C, strain FAR1, hits give low values 0.533 | locus YJR066W, strain TOR1 (second series), hits give low values 0.531 | locus YKL048C, strain ELM1, hits give low values 0.778 | locus YKL067W, strain YNK1, hits give low values 0.39 | locus YKL101W, strain HSL1, hits give low values 0.542 | locus YLR113W, strain HOG1, hits give low values 0.554 | locus YLR133W, strain CKI1, hits give low values 0.574 | locus YML070W, strain DAK1, hits give low values 0.465 | locus YMR205C, strain PFK2 (second series), hits give low values 0.387 | locus YNL020C, strain ARK1, hits give low values 0.418 | locus YNL183C, strain NPR1, hits give low values 0.351 | locus YNL307C, strain MCK1 (second series), hits give low values 0.556 | locus YOL136C, strain PFK27, hits give low values 0.633 | locus YOR061W, strain CKA2, hits give low values 0.174 | locus YOR231W, strain MKK1, hits give low values 0.333 | locus YPL031C, strain PHO85, hits give low values 0.55 | locus YPL153C, strain RAD53, hits give low values 0.629 | locus YPL256C, strain CLN2, hits give low values 0.515

CN(C)C=Nc1nnc(Sc2ncccc2[N+](=O)[O-])s1
inactive: [3] 0.999 | [4] 1 | [5] 1.01 | [1] 1.01 | locus YDL134C, strain PPH21, hits give low values 1.01 | [6] 0.987 | [7] 0.995 | [8] 1 | locus YGR229C, strain SMI1, hits give low values 0.992 | [2] 1 | [9] 1.01 | [10] 0.985 | [11] 0.997 | [12] 1.03 | [13] 1 | [14] 1.06 | [15] 1.03 | [16] 1.01 | [17] 1.01 | [18] 0.995 | locus YMR307W, strain GAS1, hits give low values 0.983 | [19] 0.977 | [20] 1.06 | [21] 1.02 | [22] 1.04 | [23] 1.01 | [24] 0.988 | [25] 1.02 | [26] 1.06

CC(C)(C)NS(=O)(=O)NC(C)(C)C
active: [25] 1.16 [resistant]
inactive: [3] 0.995 | [4] 1 | [5] 1.03 | [1] 0.977 | [6] 0.88 | [7] 1.01 | [8] 0.999 | [2] 0.952 | [9] 0.964 | locus YJL187C, strain SWE1, hits give low values 0.999 | [10] 0.998 | [11] 1.02 | locus YKL190W, strain CNB1, hits give low values 1 | [12] 1.02 | [13] 1 | [14] 0.999 | [15] 1.02 | [16] 0.976 | [17] 0.995 | [18] 1.04 | locus YNL128W, strain TEP1, hits give low values 0.997 | [19] 1.01 | [20] 0.973 | [21] 1 | [22] 1.01 | [23] 1.01 | [24] 0.921 | [26] 1.02
